Results on seven compounds are retold here after PubChem BioAssay (NCATS).

Records with an inconclusive call do not appear. A number with no mark means an inactive call. Active and inactive are the calls of the source. Calls come from the whole dose curve; as a rule, active = well fitted cell-killing curve with a large enough effect; inconclusive = small, poorly fitted or top-dose-only effect, or effect the other way; inactive = no such curve, though single readings can be large or run the other way.

Test [1] is described as follows: Viability qHTS for spleen associated tyrosine kinase inhibitor (SYKi) naive MV4-11 cells (AID 1963823). Note: nearly all actives have a fitted effect of over 40% in size. The procedure, abridged:
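qHTS, SYK inhibitor-naive MV4-11; 500 cells/well; 72 hr compound exposure, 37 C; CellTiter-Glo added, 10 min RT; luminescence read.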
A general note: In qHTS, concentration-response curves come from the screen itself.

The nature of test [2]: Viability qHTS for spleen associated tyrosine kinase inhibitor (SYKi) drug resistant MV4-11 cells (AID 1963824). Note: nearly all actives have a fitted effect of over 35% in size. The procedure, abridged: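 CellTiter-Glo luminescence, read 10 min after reagent addition, reports viability after a 72 hr compound exposure. Cells are an MV4-11 line made resistant to SYK inhibition, seeded at 500 per well onto compound-containing plates.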
Potency is the fitted concentration of half-maximal effect.

For the compound `Nc1nc(OC(c2ccc(-c3cccc(F)c3)cc2)C(F)(F)F)cc(-c2ccc(C[C@H](N)C(=O)O)cc2)n1` (some centres undefined), the Potency in test [1] and in test [2] was 18.6 µM (active) throughout.
Regarding `C[C@@H]1CCC2C(C)(C)[C@H](O)CC[C@]2(C)[C@@]12Cc1c(O)cc3c(c1O2)CNC3=O` (some centres undefined), the Potency result in test [1] and in test [2] was “inactive” each time.
In the case of `CC(C)=CC[C@H]1O[C@]2(O)C([C@H]3CCC4[C@@]5(C)CC[C@H](O[C@@H]6O[C@H](CO)[C@H](O)[C@H](O[C@@H]7O[C@H](CO)[C@@H](O)[C@H](O)[C@H]7O)[C@H]6O[C@@H]6O[C@@H](C)[C@H](O)[C@@H](O)[C@H]6O)C(C)(C)C5CC[C@@]4(C)[C@]3(C)[C@H]2O)[C@@]1(C)O` (some centres undefined), in test [1], the viability (% of control) is 84.2% [at 9.25 µM]. Further, in test [2], the viability, % of control is 80.7% [at 9.25 µM].
As to `COc1cc(C(=O)OC[C@H]2O[C@H](O[C@@]3(CO)O[C@@H](CO)[C@H](O)[C@H]3O)[C@H](O)[C@@H](O)[C@@H]2O)ccc1O`, the Potency result in test [1] and in test [2] was “inactive” throughout.
Regarding `CC1=C2C(=O)C=C(CO)C2C2OC(=O)C(CS(=O)(=O)O)C2C(OC(=O)Cc2ccc(O)cc2)C1` (centres undefined), the Potency result in test [1] and in test [2] was “inactive” in each case.
With `COC1=Cc2c(nc3n(c2=O)C(C)C(=O)NC3(O)C(C)C)OC=C1` (centres undefined), the Potency result in test [1] and in test [2] was “inactive” throughout.
On to `C[C@@H]1O[C@@H](O[C@H]2[C@H](O[C@H]3[C@H](O[C@H]4CC[C@@]5(C)C(CC[C@]6(C)C5CC=C5[C@@H]7CC(C)(C)C[C@@H](O)[C@]7(C)CC[C@]56C)[C@@]4(C)CO)O[C@H](C(=O)O)[C@@H](O)[C@@H]3O)OC[C@H](O)[C@@H]2O)[C@H](O)[C@H](O)[C@H]1O` (some centres undefined), for which the viability (% of control) in test [1] is 76.2% [at 9.25 µM]. Also, the viability, % of control in test [2] is 84.4% [at 9.25 µM].
